# In PubChem BioAssay AID651610 (Broad Institute, 2012):
# Several values for one entry are separate records, joined by “and”; a condition that tells them apart may be missing. Equal values may be shown once. Hit rate of the full screen: of about 360,000 compounds, about 3,900 (1.1%) were called active. This is one part of a sample in which actives are shown more often than they occur. A number with no mark means an inactive call.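 Rule for the calls: active = mean replicate inhibition score of at least 50 and every replicate individually at or above 50; inconclusive = only one of the two criteria met; inactive = mean below 50 and not all replicates reaching 50.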
# Experiment: blockers of JRFL envelope-mediated fusion – HeLa-JRFL effector, CEM21 target cells, luciferase, primary screen (AID 651610);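 note: 0% = plate neutral controls and 100% = maraviroc near 300 nM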
# Settings: HeLa-JRFL Env/CEM21 cell fusion, stronger effect = higher value
structure (smiles),measurement,setting,value
COc1cccc(-c2cnc3c(c2)C(=O)N([C@H](C)CO)C[C@H](C)[C@H](CN(C)C(=O)NC(C)C)O3)c1,inhibition,at 16.7 µM unless noted,7.31%
CN(C(=O)c1cccc([N+](=O)[O-])c1)c1ccccc1C(=O)NCc1ccccc1,inhibition,at 16.7 µM unless noted,29.4% [at 12.3 µM]
O=C(O)C(=Cc1ccc([N+](=O)[O-])cc1)CCc1ccccc1,inhibition,at 16.7 µM unless noted,-1.24% [at 12.3 µM]
Cc1cc(CNC(=O)c2cccc([N+](=O)[O-])c2)c2ccccc2n1,inhibition,at 16.7 µM unless noted,60.8% [at 12.3 µM] (active)
CCc1c(C)nc(SCC(=O)NC2CCCC2)[nH]c1=O,inhibition,at 16.7 µM unless noted,-1.14% [at 12.3 µM]
CO[C@H]1CN(C)C(=O)c2cc(NC(=O)C3CCCC3)ccc2OC[C@@H](C)N(C(=O)CC2CC2)C[C@@H]1C,inhibition,at 16.7 µM unless noted,-11.3%
CCc1ccc(-c2nc(SCC(=O)NC3CCCC3)n[nH]2)cc1,inhibition,at 16.7 µM unless noted,56.7% [at 12.3 µM] (active)
Cc1cc(C)cc(OCC(=O)NCc2cc(C)nc3ccccc23)c1,inhibition,at 16.7 µM unless noted,31.3% [at 12.3 µM]
COc1ccc(CCNC(=O)CS(=O)(=O)Cc2nc(-c3ccc(C)cc3)oc2C)cc1OC,inhibition,at 16.7 µM unless noted,9.54% [at 12.3 µM]
COc1ccc(CCNC(=O)C2CCCN(Cc3nc(-c4cccc(Cl)c4)oc3C)C2)cc1OC (stereo unspecified),inhibition,at 16.7 µM unless noted,81.2% [at 12.3 µM] (active)
O=C(NCC[C@@H]1CC[C@H](NC(=O)C2CC2)[C@H](CO)O1)c1cnccn1,inhibition,at 16.7 µM unless noted,1.75%
C[C@@H]1CCCCO[C@H](CN(C)Cc2ccc(Cl)c(Cl)c2)[C@H](C)CN([C@@H](C)CO)C(=O)c2cc(NC(=O)CCC(F)(F)F)ccc2O1,inhibition,at 16.7 µM unless noted,-44.8%
Cc1ccc(S(=O)(=O)N(C)C[C@H]2Oc3ccc(NS(C)(=O)=O)cc3CC(=O)N([C@@H](C)CO)C[C@H]2C)cc1,inhibition,at 16.7 µM unless noted,-22.8%
CS(=O)(=O)Nc1ccc2c(c1)[C@H]1C[C@H](CC(=O)NCc3ccc(Cl)cc3)O[C@@H](CO)[C@H]1O2,inhibition,at 16.7 µM unless noted,-3.71%
CC(=O)Nc1ccc(C=Cc2ccc([N+](=O)[O-])cc2)cc1,inhibition,at 16.7 µM unless noted,-56.5% [at 12.3 µM]
C=CC1=CCN(S(=O)(=O)C(C)(C)C)[C@@H]1CCO,inhibition,at 16.7 µM unless noted,21.3% [at 12.3 µM]
CC(C)CC#Cc1cnc2c(c1)C(=O)N([C@@H](C)CO)C[C@H](C)[C@@H](CN(C)C(=O)c1cccc(F)c1)O2,inhibition,at 16.7 µM unless noted,-7.05%
CN1CCN(C(=O)C[C@@H]2C[C@@H]3c4cc(NC(=O)c5ccc6c(c5)OCO6)ccc4O[C@@H]3[C@H](CO)O2)CC1,inhibition,at 16.7 µM unless noted,2.49%
COC(=O)c1ccccc1NC(=O)CSc1n[nH]c(-c2ccncc2)n1,inhibition,at 16.7 µM unless noted,9.97% [at 12.3 µM]
CCCNC(=O)N(C)C[C@H]1Oc2ncc(-c3ccc(F)cc3)cc2C(=O)N([C@H](C)CO)C[C@H]1C,inhibition,at 16.7 µM unless noted,-0.986%
C[C@H](CO)N1C[C@H](C)[C@@H](CN(C)C(=O)C2CC2)Oc2cc(C#CC3CC3)ccc2S1(=O)=O,inhibition,at 16.7 µM unless noted,18.8%
O=C1/C(=C\c2ccc([N+](=O)[O-])cc2)CS(=O)(=O)C/C1=C/c1ccc([N+](=O)[O-])cc1,inhibition,at 16.7 µM unless noted,85.4% [at 12.3 µM] (active)
COc1cccc(-c2nc(CS(=O)(=O)CC(=O)NCCc3ccc(OC)c(OC)c3)c(C)o2)c1,inhibition,at 16.7 µM unless noted,28.2% [at 12.3 µM]
COCC#Cc1ccc2c(c1)O[C@H](CN(C)C(=O)C1CCOCC1)[C@@H](C)CN([C@@H](C)CO)S2(=O)=O,inhibition,at 16.7 µM unless noted,-8.26%
Cc1ccc(S(=O)(=O)NCC[C@H]2CC[C@@H](NC(=O)C3CCOCC3)[C@@H](CO)O2)cc1,inhibition,at 16.7 µM unless noted,5.57%
O=C(Nc1ccc(F)cc1)N[C@H]1C=C[C@@H](CC(=O)N2CCOCC2)O[C@H]1CO,inhibition,at 16.7 µM unless noted,-5.7%
Cc1noc(C)c1S(=O)(=O)N(C)C[C@H]1OCCCC[C@H](C)Oc2ccc(NC(=O)c3ccccc3)cc2C(=O)N([C@@H](C)CO)C[C@H]1C,inhibition,at 16.7 µM unless noted,-37.3%
C[C@@H]1CN([C@@H](C)CO)S(=O)(=O)c2ccc(C#Cc3ccncc3)cc2O[C@@H]1CN(C)S(=O)(=O)c1ccccc1,inhibition,at 16.7 µM unless noted,19.4%
C[C@@H]1CN([C@@H](C)CO)S(=O)(=O)c2ccc(Br)cc2O[C@H]1CN(C)S(=O)(=O)c1ccccc1,inhibition,at 16.7 µM unless noted,18.6%
C[C@H](CO)N1C[C@H](C)[C@H](CN(C)S(=O)(=O)c2ccccc2)Oc2cc(Br)ccc2S1(=O)=O,inhibition,at 16.7 µM unless noted,78% (active)
C[C@H]1CN([C@@H](C)CO)S(=O)(=O)c2ccc(-c3cccc(F)c3)cc2O[C@@H]1CN(C)C,inhibition,at 12.3 µM,0.788%
same,inhibition,at 16.7 µM,-8.73% and -21.2%
C[C@@H]1CN([C@H](C)CO)S(=O)(=O)c2ccc(-c3cccc(F)c3)cc2O[C@H]1CN(C)S(=O)(=O)c1ccc(F)cc1,inhibition,at 16.7 µM unless noted,30%
C[C@@H]1CN([C@H](C)CO)S(=O)(=O)c2ccc(-c3ccncc3)cc2O[C@@H]1CN(C)C(=O)Nc1ccc(C(F)(F)F)cc1,inhibition,at 16.7 µM unless noted,27.4%
C[C@@H]1CN([C@@H](C)CO)S(=O)(=O)c2ccc(-c3cccc(F)c3)cc2O[C@@H]1CN(C)S(=O)(=O)c1ccccc1,inhibition,at 16.7 µM unless noted,92.8% (active)
Cc1ccc(-c2ccc3c(c2)O[C@H](CN(C)C(=O)Nc2ccccc2)[C@@H](C)CN([C@@H](C)CO)S3(=O)=O)cc1,inhibition,at 16.7 µM unless noted,-12.9%
Cc1ccc(-c2ccc3c(c2)O[C@H](CN(C)C(=O)Nc2ccc(C(F)(F)F)cc2)[C@@H](C)CN([C@H](C)CO)S3(=O)=O)cc1,inhibition,at 16.7 µM unless noted,57.4% (active)
CC(=O)N(C)C[C@H]1Oc2cc(C#Cc3ccccc3F)ccc2S(=O)(=O)N([C@@H](C)CO)C[C@H]1C,inhibition,at 16.7 µM unless noted,17.7%
COc1cccc(NC(=O)N(C)C[C@H]2OCc3ccccc3-c3ccccc3C(=O)N([C@H](C)CO)C[C@@H]2C)c1,inhibition,at 16.7 µM unless noted,17.7%
C[C@@H]1CN([C@H](C)CO)C(=O)Cc2cc(NC(=O)NC3CCCCC3)ccc2O[C@H]1CN(C)Cc1ccc(Cl)c(Cl)c1,inhibition,at 16.7 µM unless noted,-10.2%
CC(C)CC#Cc1ccc2c(c1)O[C@@H](CN(C)C(=O)Nc1ccccc1F)[C@@H](C)CN([C@@H](C)CO)S2(=O)=O,inhibition,at 16.7 µM unless noted,9.38%
